Screens: PubChem, The Scripps Research Institute Molecular Screening Center
The list is not random: actives were taken first. Their share in the collection is about 2.4%.
M1 PAM parental: M1 PAM counterscreen hit in parental CHO-K1 cells; ATP EC20, Fluo-8 calcium fluorescence; 0% at ATP EC20, 100% at ATP max; activation, % at 3 µM; 0.02% of 360,000 active;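 active = activation above the run cutoff, the mean activation of all test compounds plus 3 SD, cut at about 40% in these data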;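 also: peak over basal fluorescence ratio in a 140 s read after ATP addition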
CHO-K1 Ca antag: M1 antagonist counterscreen hit in parental CHO-K1 cells | ATP-induced calcium, Fluo-8 fluorescence | inhibition, % at 3 µM | AID 602250 | 0.6% of 360,000 active;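 active = inhibition above a per-plate cutoff, the plate's mean sample inhibition plus 3 SD, cut at about 24% in these data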;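 also: 0% = DMSO plus EC80 ATP and 100% = DMSO alone without ATP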
CHRM1 antagonist: human CHRM1 antagonism; CHO-K1 hM1, Fluo-8 calcium fluorescence, ACh EC80 antagonist; inhibition, % at 3 µM; 1.3% of 360,000 active; AID 588852;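 active = percent inhibition above its own plate's cutoff, namely the mean of that plate's compound wells plus 3 SD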;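 also: peak over basal fluorescence ratio during 140 s after agonist addition; 0% = ACh EC80 plus DMSO and 100% = DMSO alone without agonist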
Target sequence (P11229 whole entry, looked up): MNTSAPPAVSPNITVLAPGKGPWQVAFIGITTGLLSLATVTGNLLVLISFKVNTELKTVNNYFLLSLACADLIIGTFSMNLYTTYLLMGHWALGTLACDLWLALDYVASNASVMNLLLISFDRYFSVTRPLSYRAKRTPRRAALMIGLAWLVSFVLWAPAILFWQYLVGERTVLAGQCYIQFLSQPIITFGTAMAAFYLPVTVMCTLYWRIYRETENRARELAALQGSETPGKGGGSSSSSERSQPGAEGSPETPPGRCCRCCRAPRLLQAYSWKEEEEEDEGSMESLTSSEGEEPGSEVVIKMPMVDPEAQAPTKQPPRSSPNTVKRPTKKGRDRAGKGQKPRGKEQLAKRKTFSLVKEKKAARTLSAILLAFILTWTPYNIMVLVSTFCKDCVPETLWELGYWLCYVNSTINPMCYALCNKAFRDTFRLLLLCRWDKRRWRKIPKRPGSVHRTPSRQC
M1 ag parental: M1 agonist counterscreen hit in parental CHO-K1 cells; Fluo-8 calcium fluorescence; scaled to maximal ATP response, vehicle zero; activation, % at 3 µM; 0.48% of 360,000 active; AID 602248; in the data active = activation above about 15%;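 also: untransfected CHO-K1 host cells lacking M1 receptor as counterscreen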
CHRM1 PAM: human CHRM1 positive allosteric modulation. P11229. CHO-K1 hM1, Fluo-8 calcium fluorescence, ACh EC20; 0% = ACh EC20, 100% = maximal ACh. activation, % at 3 µM. 0.088% of 360,000 active; in the data active = activation above about 19%, passing the limit was not always enough
M1 ag: human M1 muscarinic receptor agonism; CHO-K1 hM1, Fluo-8 calcium fluorescence, agonist mode; 0% DMSO, 100% acetylcholine EC100; activation, % at 3 µM; 0.33% of 360,000 active; AID 588814;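 active = activation above the run's mean compound activation plus 3 SD, cut at about 16% in these data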;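 also: peak over basal fluorescence ratio within a 140 s kinetic read after compound addition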
* hit, by the source's call.

How did O=C(NCc1ccccc1)c1ccc(C2SCC(=O)N2Cc2ccccc2)cc1 (configuration not stated) do in these assays?
M1 PAM parental: 9.8; CHO-K1 Ca antag: 6.7; CHRM1 antagonist: 58.6*; M1 ag parental: 2.1; CHRM1 PAM: -23.3; M1 ag: -5.0

Results for O=C(CCCn1c(=O)c2sccc2n(CC(=O)OCc2ccccc2)c1=O)NCc1ccco1 ?
M1 PAM parental: 22.2; CHO-K1 Ca antag: -5.9; CHRM1 antagonist: 27.7*; M1 ag parental: 5.5; CHRM1 PAM: -9.4; M1 ag: -1.9

Results for O=C(Nc1cccc(C(F)(F)F)c1)C1CCN(S(=O)(=O)c2ccc(N3CCCC3=O)cc2)CC1 ?
M1 PAM parental: 2.2; CHO-K1 Ca antag: 21.7; CHRM1 antagonist: 33.1; M1 ag parental: 16.0*; CHRM1 PAM: -7.8; M1 ag: 1.6

How did N#CC1=C(N)OC2=C(CC/C2=C\c2ccccc2)C1c1ccccc1 (configuration not stated) do in these assays?
M1 PAM parental: 1.6; CHO-K1 Ca antag: 26.2*; CHRM1 antagonist: 30.8*; M1 ag parental: 20.7*; CHRM1 PAM: -10.4; M1 ag: 17.9*

Results for O=C(OCCCN1CCCC1)C1(c2ccccc2)CCCC1 ?
M1 PAM parental: 8.4; CHO-K1 Ca antag: 3.4; CHRM1 antagonist: 95.5*; M1 ag parental: 0.4; CHRM1 PAM: -20.6; M1 ag: -6.1

Results for N#CC1=C2SCCN2C(=O)C(C#N)C12CCCCC2 (configuration not stated) ?
M1 PAM parental: -7.6; CHO-K1 Ca antag: 25.3*; CHRM1 antagonist: 10.5; M1 ag parental: -0.1; CHRM1 PAM: -3.1; M1 ag: -3.7

How did Cc1ccc(C)c(NC(=O)C2CCN(S(=O)(=O)c3ccc4c(c3)NC(=O)CO4)CC2)c1 do in these assays?
M1 PAM parental: 4.5; CHO-K1 Ca antag: -8.4; CHRM1 antagonist: 36.5*; M1 ag parental: 1.7; CHRM1 PAM: -3.0; M1 ag: -4.0

Results for Cc1cc(NS(=O)(=O)c2ccc(NC(=O)c3c(F)c(F)c(F)c(F)c3F)cc2)nc(C)n1 ?
M1 PAM parental: 11.0; CHO-K1 Ca antag: -3.8; CHRM1 antagonist: -12.4; M1 ag parental: 0.7; CHRM1 PAM: 7.9; M1 ag: -2.0

Results for CC1Cc2cc(S(=O)(=O)N3CCC(C(=O)N4CCN(c5ccccc5F)CC4)CC3)ccc2N1C(=O)C1CC1 (configuration not stated) ?
M1 PAM parental: -29.9; CHO-K1 Ca antag: 29.1*; CHRM1 antagonist: 22.2; M1 ag parental: 10.5; CHRM1 PAM: -7.3; M1 ag: 4.7

How did Cc1cc(C)c(CN2CCN(C(=O)Cn3cnc4c(NCc5ccccc5)ncnc43)CC2)c(C)c1 do in these assays?
M1 PAM parental: -10.0; CHO-K1 Ca antag: 25.2*; CHRM1 antagonist: 0.9; M1 ag parental: 1.1; CHRM1 PAM: 0.9; M1 ag: -0.9

What do the screens show for `CC(=O)Oc1c(/C=C(\C#N)C(N)=O)[nH]c2ccccc12`?
M1 PAM parental: 9.4; CHO-K1 Ca antag: 27.4*; CHRM1 antagonist: 7.7; M1 ag parental: 8.5; CHRM1 PAM: -1.0; M1 ag: 8.0

How did O=C(NCCN1C(=O)S/C(=C\c2ccc(OC(F)F)cc2)C1=O)[C@@H]1CCCN1C(=O)c1cccs1 do in these assays?
M1 PAM parental: 0.6; CHO-K1 Ca antag: 9.1; CHRM1 antagonist: 0.6; M1 ag parental: 20.5*; CHRM1 PAM: -4.8; M1 ag: -10.9

What do the screens show for `O=c1cc2oc3cc(O)c(O)cc3c(-c3ccccc3O)c-2cc1O`?
M1 PAM parental: 1.8; CHO-K1 Ca antag: -1.1; CHRM1 antagonist: 9.7; M1 ag parental: 10.8; CHRM1 PAM: -9.8; M1 ag: 26.3*

How did CC(=O)N1c2ccc(S(=O)(=O)N3CCC(C(=O)N4CCC(C)CC4)CC3)cc2CC1C (configuration not stated) do in these assays?
M1 PAM parental: 7.9; CHO-K1 Ca antag: -17.2; CHRM1 antagonist: -8.6; M1 ag parental: 1.5; CHRM1 PAM: 4.5; M1 ag: -3.7

What do the screens show for `Nc1ccc(-c2c3ccc(=O)cc-3oc3cc(O)ccc23)cc1C(=O)O`?
M1 PAM parental: -27.7; CHO-K1 Ca antag: 27.0*; CHRM1 antagonist: 54.7*; M1 ag parental: 133.5*; CHRM1 PAM: -37.5; M1 ag: 277.5*

Results for CCN(CC)C1CCN(C(=O)c2cc(COc3cccc4cccnc34)on2)C1 (configuration not stated) ?
M1 PAM parental: 3.5; CHO-K1 Ca antag: -11.5; CHRM1 antagonist: 73.2*; M1 ag parental: 0.2; CHRM1 PAM: -21.2; M1 ag: -0.7

How did Cc1ccc(NC(=O)COC(=O)Cc2ccc(Br)cc2)cc1S(=O)(=O)N1CCOCC1 do in these assays?
M1 PAM parental: 14.6; CHO-K1 Ca antag: -19.0; CHRM1 antagonist: 35.2*; M1 ag parental: 5.2; CHRM1 PAM: -16.1; M1 ag: -1.5

Results for CCCCC(CC)C(=O)Nc1ncc([N+](=O)[O-])s1 (configuration not stated) ?
M1 PAM parental: -3.4; CHO-K1 Ca antag: 25.8*; CHRM1 antagonist: 49.5*; M1 ag parental: 8.4; CHRM1 PAM: -23.0; M1 ag: -3.2

What do the screens show for `CC1=CC(C)(C)N(C(=O)CCl)c2cc(C)ccc21`?
M1 PAM parental: 12.2; CHO-K1 Ca antag: -15.8; CHRM1 antagonist: -3.9; M1 ag parental: -0.2; CHRM1 PAM: 4.9; M1 ag: -6.4

What do the screens show for `Cn1nc(C(=O)OCC(=O)Nc2ccc(Cl)cc2Cl)c2ccccc2c1=O`?
M1 PAM parental: 14.0; CHO-K1 Ca antag: -3.9; CHRM1 antagonist: -6.1; M1 ag parental: -0.2; CHRM1 PAM: 16.2; M1 ag: 1.1

How did O=C(COC(=O)c1cc[n+]([O-])cc1)Nc1ccc([N+](=O)[O-])cc1C(F)(F)F do in these assays?
M1 PAM parental: 4.8; CHO-K1 Ca antag: -6.9; CHRM1 antagonist: -4.4; M1 ag parental: 3.3; CHRM1 PAM: 1.8; M1 ag: -0.6

Results for CCOC(=O)C1CCC(CNCc2ccccc2C)CC1 (configuration not stated) ?
M1 PAM parental: 14.2; CHO-K1 Ca antag: -16.5; CHRM1 antagonist: 52.7*; M1 ag parental: 1.1; CHRM1 PAM: -23.5; M1 ag: -8.3

How did Cc1ccc2oc(-c3ccc(C)c(NC(=O)Cc4cccs4)c3)nc2c1 do in these assays?
M1 PAM parental: -7.0; CHO-K1 Ca antag: 12.3; CHRM1 antagonist: -0.4; M1 ag parental: -0.4; CHRM1 PAM: 1.5; M1 ag: -1.8

What do the screens show for `Cc1ccccc1C(=O)N1CCN(S(=O)(=O)c2cccs2)CC1`?
M1 PAM parental: 15.8; CHO-K1 Ca antag: -4.9; CHRM1 antagonist: -13.5; M1 ag parental: 1.9; CHRM1 PAM: 13.2; M1 ag: -1.0

Results for COc1ccc(/C=C\C(=O)O[C@@H]2C(O)C(O[C@@H]3OC(C)[C@H](O[C@@H]4OCC(O[C@H]5O[C@H](CO)[C@@H](O)C(O)C5O)C(O)C4O)C(O)C3O)[C@H](OC(=O)[C@]34CCC(C)(C)C[C@@H]3C3=CCC5[C@@]6(C)CC(O)C(O[C@@H]7OC(CO)C(O)[C@H](O)[C@H]7O)[C@@](C)(C(=O)O)C6CC[C@@]5(C)[C@]3(CO)CC4)O[C@H]2C)cc1 (some centres not stated) ?
M1 PAM parental: -19.9; CHO-K1 Ca antag: 71.2*; CHRM1 antagonist: 84.7*; M1 ag parental: 90.1*; CHRM1 PAM: -36.5; M1 ag: 95.2*

Results for O=C(NNC(=O)c1ccccc1F)c1ccc(-n2cncn2)c([N+](=O)[O-])c1 ?
M1 PAM parental: -13.9; CHO-K1 Ca antag: 17.9; CHRM1 antagonist: 35.5*; M1 ag parental: -0.1; CHRM1 PAM: -12.3; M1 ag: 0.5

Results for Cc1cc(C)n2c(SCc3c(C)noc3C)nnc2n1 ?
M1 PAM parental: 6.7; CHO-K1 Ca antag: -8.8; CHRM1 antagonist: -2.1; M1 ag parental: 0.1; CHRM1 PAM: 0.2; M1 ag: -5.2
